Data taken from PubChem BioAssay (EPA / NIEHS).
“And” between values parts separate entries of the source, which are not always exact repeats. Equal values may be shown once. Records with an inconclusive call do not appear. Some compounds were tested as several samples or in several runs, with calls that do not always agree. The source made the active and inactive calls. How the source made its calls, unless noted: active means hit-call score of the fitted dose curve at least 0.9, where 1 is the maximum; inconclusive means response in the unintended direction; inactive means score below 0.9.

Columns and labels:
[1] = system: Sodium/Iodide Symporter (NIS), SLC5A5 (gene 6528); test: CPHEA_Stoker_NIS_Inhibition_RAIU: CPHEA's Radioactive Iodide Uptake (RAIU) Assay for Sodium/Iodide Symporter (NIS) Inhibition, Stoker and Laws Labs (AID 2283841)
In short: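 HEK293T cells stably expressing human NIS (hNIS-HEK293T-EPA) were exposed to test chemicals at 0.001–100uM (0.5% final DMSO) with 125I at a final 329pM in HBSS/10mM HEPES pH 7.4. After 2 hours at room temperature and ice-cold washes, intracellular 125I was counted as CPM and normalized to DMSO wells.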

[2] = ATG_M_19_XSP2: Attagene TRANS-FACTORIAL Multi-Species (XSP2) HepG2 Assay for M32 Transcription Factor (Internal Marker) (AID 2283822)
In short: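 Internal background marker in a multi-species nuclear receptor TRANS panel: transfected HepG2 cells exposed 24 h, with 3 nM 6-alpha-fluorotestosterone and 1.5 nM norgestrel present. Readout is RT-PCR of reporter transcripts resolved by capillary electrophoresis, gain-of-signal versus DMSO.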

[3] = system: zebrafish Estrogen Receptor (ER2b), gene 317733; test: ATG_zfER2b_XSP2: Attagene TRANS-FACTORIAL Multi-Species (XSP2) HepG2 Assay for zebrafish Estrogen Receptor (ER2b) (AID 2283823);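 further: fitted upward as reporter gain over DMSO so potency reflects activation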
In short: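 Cells used were HepG2, transiently transfected with chimeric nuclear receptor-Gal4 reporter units. After 24 h of chemical treatment, reporter transcripts were amplified by RT-PCR, labelled and sized by capillary electrophoresis, with induction analysed relative to DMSO.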

[4] = system: frog Androgen Receptor (AR), gene 399456; test: ATG_frAR_XSP2: Attagene TRANS-FACTORIAL Multi-Species (XSP2) HepG2 Assay for frog Androgen Receptor (AR) (AID 2283824);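 further: reporter mRNA from GAL4-UAS units driven by Xenopus AR-Gal4 chimera; actives raise reporter signal above DMSO so AC50 reflects agonist-like induction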
In short: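 Reporter transcript induction, read by RT-PCR with fluorescent capillary electrophoresis, in human liver HepG2 cells carrying an exogenous Xenopus AR-Gal4 fusion and GAL4-driven reporters; chemical exposure 24 hours, activity scored upward against DMSO controls.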

[5] = system: zebrafish Androgen Receptor (AR), gene 100005148; test: ATG_zfAR_XSP2: Attagene TRANS-FACTORIAL Multi-Species (XSP2) HepG2 Assay for zebrafish Androgen Receptor (AR) (AID 2283825);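 further: hits raise reporter mRNA above DMSO so AC50 reflects agonist-type gain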
In short: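 After 24 h compound exposure in medium with 3 nM 6-alpha-fluorotestosterone plus 1.5 nM norgestrel, HepG2 cells carrying zebrafish AR–GAL4 reporter constructs were assessed for reporter mRNA gain by RT-PCR and capillary electrophoresis.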

[6] = system: frog Estrogen Receptor (ER2), gene 100174814; test: ATG_frER2_XSP2: Attagene TRANS-FACTORIAL Multi-Species (XSP2) HepG2 Assay for frog Estrogen Receptor (ER2) (AID 2283828)
In short: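 Cells were transfected with reporter constructs under GAL4-UAS control, dosed with chemicals for 24 h, then lysed for RNA; the frog ER2-driven reporter mRNA was quantified by capillary electrophoresis of labeled PCR fragments, with activity fitted upward from DMSO.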

[7] = target: mouse Peroxisome Proliferator-activated Receptor gamma (PPARg), Pparg (gene 19016) (UniProt P37238); test: ATG_mPPARg_XSP2: Attagene TRANS-FACTORIAL Multi-Species (XSP2) HepG2 Assay for mouse Peroxisome Proliferator-activated Receptor gamma (PPARg) (AID 2283830);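 further: hits are gains in reporter mRNA above DMSO so AC50 marks activation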
In short: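 Multiplexed TRANS reporter readout: after 24 h chemical exposure of transfected HepG2 cells (with 3 nM 6-alpha-fluorotestosterone, 1.5 nM norgestrel present), RNA reverse-transcribed, amplified, 6-FAM-labelled and resolved by capillary electrophoresis; mouse PPARg-Gal4 induction scored against DMSO.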

[8] = target: Nuclear receptor subfamily 1 group I member 2 (Mus musculus) (UniProt O54915); test: ATG_mPXR_XSP2: Attagene TRANS-FACTORIAL Multi-Species (XSP1) HepG2 Assay for mouse Pregnane X Receptor (PXR) (AID 2283831)
In short: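 Reporter transcripts were quantified by RT-PCR, FAM primer extension, HpaI digestion and capillary electrophoresis after 24 h of chemical exposure in transiently transfected HepG2 cells carrying chimeric receptor-GAL4 constructs; DMSO served as baseline.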

[9] = system: zebrafish Peroxisome Proliferator-activated Receptor gamma (PPARg), gene 557037; test: ATG_zfPPARg_XSP2: Attagene TRANS-FACTORIAL Multi-Species (XSP2) HepG2 Assay for zebrafish Peroxisome Proliferator-activated Receptor gamma (PPARg) (AID 2283833);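 further: actives increase reporter signal over DMSO so AC50 reflects activation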
In short: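 Multi-species TRANS format in HepG2, 24 h dosing; medium also contained 3 nM 6-alpha-fluorotestosterone and 1.5 nM norgestrel to stimulate androgen receptor. Zebrafish PPARg-GAL4 induced reporter mRNA was measured by RT-PCR/capillary electrophoresis.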

[10] = system: turtle Thyroid Hormone Receptor, alpha (TRa), gene 101949057; test: ATG_trTRa_XSP2: Attagene TRANS-FACTORIAL Multi-Species (XSP1) HepG2 Assay for turtle Thyroid Hormone Receptor, alpha (TRa) (AID 2283834);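 further: hits raise reporter mRNA over the DMSO baseline so AC50 marks activators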
In short: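 Transfection of HepG2 with multiple reporter transcription units, then chemical dosing for 24 h. Total RNA was reverse-transcribed, reporter sequences PCR-amplified and FAM-labelled, then sized by capillary electrophoresis. DMSO served as baseline.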

[11] = target: frog Thyroid hormone Receptor alpha (TRa), thra-a (gene 397942) (UniProt P15204); test: ATG_frTRa_XSP2: Attagene TRANS-FACTORIAL Multi-Species (XSP2) HepG2 Assay for frog Thyroid hormone Receptor alpha (TRa) (AID 2283839);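 on AC50: AC50 reflects induction of frog TRa-driven reporter mRNA above DMSO baseline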
In short: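 Transfect HepG2 with multiple reporter units (GAL4-UAS), dose chemical, incubate 24 h. Isolate RNA, reverse-transcribe, PCR-amplify reporter, label with 6-FAM by primer extension, digest with HpaI, run capillary electrophoresis; induction scored against DMSO.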

[12] = target: human Thyroid hormone Receptor beta (TRb), THRB (gene 7068) (UniProt P10828); test: ATG_hTRb_XSP2: Attagene TRANS-FACTORIAL Multi-Species (XSP2) HepG2 Assay for human Thyroid hormone Receptor beta (TRb) (AID 2283840);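 further: actives raise reporter mRNA so potency reflects agonist-like gain of signal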
In short: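 Transient transfection of human HepG2 with multi-species NR-Gal4/GAL4-UAS reporter constructs; 24 h compound treatment; RNA isolation, reverse transcription, PCR and HpaI digest; capillary electrophoresis of labeled fragments; activity fitted upward versus DMSO.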

[13] = system: chicken Androgen Receptor (AR), gene 422165; test: ATG_chAR_XSP2: Attagene TRANS-FACTORIAL Multi-Species (XSP2) HepG2 Assay for chicken Androgen Receptor (AR) (AID 2283819);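 further: hits raise reporter mRNA above DMSO so potency is for activation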
In short: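 Readout is reporter mRNA induction via RT-PCR/capillary electrophoresis after 24 h chemical exposure, positive direction relative to DMSO. Transiently transfected HepG2 express chimeric chicken AR–GAL4; AR stimulated by 3 nM 6-alpha-fluorotestosterone and 1.5 nM norgestrel.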

[14] = system: frog Estrogen Receptor (ER), gene 398734; test: ATG_frER1_XSP2: Attagene TRANS-FACTORIAL Multi-Species (XSP2) HepG2 Assay for frog Estrogen Receptor (ER) (AID 2283821);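 further: hits raise reporter mRNA above DMSO baseline so potency means agonist or activator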
In short: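 Reporter mRNA induction, detected as fluorescence after RT-PCR and capillary electrophoresis, is the endpoint; activity is fitted upward against DMSO. Cells are human liver HepG2 carrying transfected NR-Gal4 chimeras with GAL4-UAS-driven reporters, harvested 24 h post-dosing.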

[15] = target: Peroxisome proliferator-activated receptor gamma (Homo sapiens) (UniProt P37231); test: ATG_hPPARg_XSP2: Attagene TRANS-FACTORIAL Multi-Species (XSP2) HepG2 Assay for human Peroxisome Proliferator-activated Receptor gamma (PPARg) (AID 2283829);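 further: actives raise reporter mRNA above DMSO so AC50 reflects PPARg activation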
In short: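 After transfecting HepG2 with GAL4-UAS reporter constructs, cells are dosed for 24 h; total RNA is reverse-transcribed, PCR-amplified, FAM-labeled, HpaI-digested and resolved by capillary electrophoresis. Activity is measured as mRNA induction relative to DMSO.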

[16] = target: zebrafish Thyroid Hormone Receptor alpha (TRa), thraa (gene 30670) (UniProt Q98867); test: ATG_zfTRa_XSP2: Attagene TRANS-FACTORIAL Multi-Species (XSP1) HepG2 Assay for zebrafish Thyroid Hormone Receptor alpha (TRa) (AID 2283832);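 further: actives raise zebrafish TRa-Gal4 reporter transcript above DMSO baseline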
In short: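 Readout is reporter mRNA induction, quantified by RT-PCR and capillary electrophoresis with fluorescent labelling, after 24 h compound exposure of transiently transfected HepG2 cells carrying NR-Gal4 chimera reporters. Activity fitted upward relative to DMSO.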

[17] = ATG_M_61_XSP2: Attagene TRANS-FACTORIAL Multi-Species (XSP2) HepG2 Assay for M61 Transcription Factor (Internal Marker) (AID 2283835; active means hit-call score of the fitted dose curve at least 0.9, where 1 is the maximum; inactive means score below 0.9;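 further: active means a rise in signal above the DMSO baseline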)
In short: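 Transient MRTU transfection of human HepG2; 24 h chemical dosing with 3 nM 6-alpha-fluorotestosterone + 1.5 nM norgestrel added for AR stimulation. RNA isolated, RT, PCR, FAM-labelled, HpaI cut, CE read. Positive direction vs DMSO.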

[18] = target: human Thyroid hormone Receptor alpha (TRa), THRA (gene 7067) (UniProt P10827); test: ATG_hTRa_XSP2: Attagene TRANS-FACTORIAL Multi-Species (XSP2) HepG2 Assay for human Thyroid hormone Receptor alpha (TRa) (AID 2283838)
In short: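 Gain-of-signal in reporter mRNA, relative to DMSO, after 24 h dosing of transfected HepG2; quantitation by RT-PCR fragment analysis on capillary electrophoresis.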

[19] = target: Estrogen receptor (Homo sapiens) (UniProt P03372); test: ATG_hERa_XSP2: Attagene TRANS-FACTORIAL Multi-Species (XSP2) HepG2 Assay for human Estrogen Receptor (ERa) (AID 2283827)
In short: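 Trans-activation of exogenous human ERa-Gal4 chimera read in HepG2 as reporter transcript after 24 h exposure; medium included 3 nM 6-alpha-fluorotestosterone and 1.5 nM norgestrel. Quantified by RT-PCR with capillary electrophoresis, positive-direction fitting against DMSO.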

[20] = ATG_XTT_Cytotoxicity_XSP2: Cytotoxicity Assessment in the Attagene TRANS-FACTORIAL Multi-Species (XSP2) HepG2 Assay (AID 2283837)
In short: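 XTT-based cell number read-out in human HepG2 liver cells carrying transfected reporter units, measured 24 h after chemical dosing. Activity is signal loss versus DMSO baseline.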

Measured: AC50

human Thyroid hormone Receptor beta (TRb), THRB (gene 7068), sequence (P10828 whole entry, looked up, the tested form may be a part): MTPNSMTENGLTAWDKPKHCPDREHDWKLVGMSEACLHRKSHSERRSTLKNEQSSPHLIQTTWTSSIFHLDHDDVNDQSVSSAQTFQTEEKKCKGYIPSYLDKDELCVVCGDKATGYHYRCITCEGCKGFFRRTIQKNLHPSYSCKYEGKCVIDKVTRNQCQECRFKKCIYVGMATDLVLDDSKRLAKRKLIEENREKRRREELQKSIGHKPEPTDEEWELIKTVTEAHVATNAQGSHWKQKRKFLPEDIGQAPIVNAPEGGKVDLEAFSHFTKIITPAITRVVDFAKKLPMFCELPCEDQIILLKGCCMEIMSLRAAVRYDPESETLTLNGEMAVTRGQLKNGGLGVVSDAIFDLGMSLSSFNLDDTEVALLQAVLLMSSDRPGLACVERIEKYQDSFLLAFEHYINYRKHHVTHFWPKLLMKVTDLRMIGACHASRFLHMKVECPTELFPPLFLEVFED
human Thyroid hormone Receptor alpha (TRa), THRA (gene 7067), sequence (P10827 whole entry, looked up, the tested form may be a part): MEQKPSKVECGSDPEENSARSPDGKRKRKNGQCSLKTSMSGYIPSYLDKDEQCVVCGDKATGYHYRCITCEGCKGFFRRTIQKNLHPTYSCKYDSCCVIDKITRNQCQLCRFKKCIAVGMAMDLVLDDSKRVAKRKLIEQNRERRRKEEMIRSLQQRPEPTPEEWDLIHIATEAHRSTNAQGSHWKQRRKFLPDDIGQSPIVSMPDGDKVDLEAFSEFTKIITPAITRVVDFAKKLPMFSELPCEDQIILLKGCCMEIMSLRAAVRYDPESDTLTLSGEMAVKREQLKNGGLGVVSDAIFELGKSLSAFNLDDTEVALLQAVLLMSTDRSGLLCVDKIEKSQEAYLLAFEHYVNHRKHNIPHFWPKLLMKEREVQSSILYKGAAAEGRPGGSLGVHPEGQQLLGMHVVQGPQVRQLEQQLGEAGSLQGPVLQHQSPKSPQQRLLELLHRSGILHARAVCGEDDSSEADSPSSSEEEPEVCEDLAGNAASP
mouse Peroxisome Proliferator-activated Receptor gamma (PPARg), Pparg (gene 19016), sequence (P37238 whole entry, looked up, the tested form may be a part): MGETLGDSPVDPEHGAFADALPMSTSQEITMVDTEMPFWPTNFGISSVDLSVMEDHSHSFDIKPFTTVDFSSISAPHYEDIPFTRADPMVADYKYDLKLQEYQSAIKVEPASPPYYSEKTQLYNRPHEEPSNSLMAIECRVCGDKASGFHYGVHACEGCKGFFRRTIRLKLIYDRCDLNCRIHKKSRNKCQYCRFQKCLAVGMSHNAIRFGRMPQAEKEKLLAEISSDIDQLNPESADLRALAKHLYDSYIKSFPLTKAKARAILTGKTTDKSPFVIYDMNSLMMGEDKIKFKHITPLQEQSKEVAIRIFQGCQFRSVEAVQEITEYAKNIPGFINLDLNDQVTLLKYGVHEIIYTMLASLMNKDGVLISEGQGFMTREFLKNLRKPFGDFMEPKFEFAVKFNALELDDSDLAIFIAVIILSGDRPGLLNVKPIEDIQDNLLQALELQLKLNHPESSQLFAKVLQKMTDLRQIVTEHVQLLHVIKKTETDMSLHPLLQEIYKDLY
frog Thyroid hormone Receptor alpha (TRa), thra-a (gene 397942), sequence (P15204 whole entry, looked up, the tested form may be a part): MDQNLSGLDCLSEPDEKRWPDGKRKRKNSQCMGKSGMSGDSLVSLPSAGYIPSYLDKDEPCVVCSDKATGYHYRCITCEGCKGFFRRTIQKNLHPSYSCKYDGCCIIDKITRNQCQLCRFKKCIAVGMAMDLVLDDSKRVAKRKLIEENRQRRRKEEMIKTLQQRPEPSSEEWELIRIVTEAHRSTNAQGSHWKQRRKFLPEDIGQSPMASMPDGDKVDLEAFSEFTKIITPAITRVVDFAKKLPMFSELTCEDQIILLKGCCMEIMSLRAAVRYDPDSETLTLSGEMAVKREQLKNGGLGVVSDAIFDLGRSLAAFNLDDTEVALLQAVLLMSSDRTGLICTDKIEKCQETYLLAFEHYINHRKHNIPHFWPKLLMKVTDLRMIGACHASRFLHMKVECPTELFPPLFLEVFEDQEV
Nuclear receptor subfamily 1 group I member 2 (Mus musculus), sequence (O54915 whole entry, looked up, the tested form may be a part): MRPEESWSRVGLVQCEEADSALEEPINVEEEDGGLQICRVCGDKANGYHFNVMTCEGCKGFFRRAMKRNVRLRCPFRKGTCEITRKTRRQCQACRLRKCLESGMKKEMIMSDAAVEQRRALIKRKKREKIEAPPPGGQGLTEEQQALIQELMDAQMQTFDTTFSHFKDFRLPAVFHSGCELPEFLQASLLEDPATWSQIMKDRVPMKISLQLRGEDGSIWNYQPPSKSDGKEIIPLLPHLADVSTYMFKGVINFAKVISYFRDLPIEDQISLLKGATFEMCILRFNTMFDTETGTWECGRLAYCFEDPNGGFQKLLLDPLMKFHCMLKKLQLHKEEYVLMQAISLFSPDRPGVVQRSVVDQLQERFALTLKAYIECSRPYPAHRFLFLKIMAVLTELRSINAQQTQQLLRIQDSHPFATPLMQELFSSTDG
zebrafish Thyroid Hormone Receptor alpha (TRa), thraa (gene 30670), sequence (Q98867 whole entry, looked up, the tested form may be a part): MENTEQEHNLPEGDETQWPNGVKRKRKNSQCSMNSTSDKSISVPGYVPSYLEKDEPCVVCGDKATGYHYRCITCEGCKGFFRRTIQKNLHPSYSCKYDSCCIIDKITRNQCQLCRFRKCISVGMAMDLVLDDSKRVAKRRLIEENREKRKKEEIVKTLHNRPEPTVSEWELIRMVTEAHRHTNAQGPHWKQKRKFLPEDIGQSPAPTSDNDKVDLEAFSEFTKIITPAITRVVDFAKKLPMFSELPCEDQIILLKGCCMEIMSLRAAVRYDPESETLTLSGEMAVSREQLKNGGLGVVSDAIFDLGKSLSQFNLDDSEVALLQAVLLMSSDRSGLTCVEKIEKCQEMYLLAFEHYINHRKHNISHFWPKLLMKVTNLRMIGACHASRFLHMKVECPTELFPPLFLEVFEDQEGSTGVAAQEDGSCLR
Peroxisome proliferator-activated receptor gamma (Homo sapiens), sequence (P37231 whole entry, looked up, the tested form may be a part): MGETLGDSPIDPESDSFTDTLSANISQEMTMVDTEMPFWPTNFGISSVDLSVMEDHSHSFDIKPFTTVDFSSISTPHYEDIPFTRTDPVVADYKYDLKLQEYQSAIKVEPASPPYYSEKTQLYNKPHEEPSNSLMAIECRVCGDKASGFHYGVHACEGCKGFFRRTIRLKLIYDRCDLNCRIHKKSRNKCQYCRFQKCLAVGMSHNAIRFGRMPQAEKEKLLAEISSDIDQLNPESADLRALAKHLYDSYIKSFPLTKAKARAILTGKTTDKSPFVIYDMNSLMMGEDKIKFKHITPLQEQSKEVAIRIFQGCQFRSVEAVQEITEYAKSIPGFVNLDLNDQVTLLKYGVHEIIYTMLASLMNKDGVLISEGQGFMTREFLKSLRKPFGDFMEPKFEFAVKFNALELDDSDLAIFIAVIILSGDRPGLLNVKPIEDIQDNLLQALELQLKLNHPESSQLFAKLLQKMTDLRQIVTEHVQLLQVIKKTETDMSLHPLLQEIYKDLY
Estrogen receptor (Homo sapiens), sequence (P03372 whole entry, looked up, the tested form may be a part): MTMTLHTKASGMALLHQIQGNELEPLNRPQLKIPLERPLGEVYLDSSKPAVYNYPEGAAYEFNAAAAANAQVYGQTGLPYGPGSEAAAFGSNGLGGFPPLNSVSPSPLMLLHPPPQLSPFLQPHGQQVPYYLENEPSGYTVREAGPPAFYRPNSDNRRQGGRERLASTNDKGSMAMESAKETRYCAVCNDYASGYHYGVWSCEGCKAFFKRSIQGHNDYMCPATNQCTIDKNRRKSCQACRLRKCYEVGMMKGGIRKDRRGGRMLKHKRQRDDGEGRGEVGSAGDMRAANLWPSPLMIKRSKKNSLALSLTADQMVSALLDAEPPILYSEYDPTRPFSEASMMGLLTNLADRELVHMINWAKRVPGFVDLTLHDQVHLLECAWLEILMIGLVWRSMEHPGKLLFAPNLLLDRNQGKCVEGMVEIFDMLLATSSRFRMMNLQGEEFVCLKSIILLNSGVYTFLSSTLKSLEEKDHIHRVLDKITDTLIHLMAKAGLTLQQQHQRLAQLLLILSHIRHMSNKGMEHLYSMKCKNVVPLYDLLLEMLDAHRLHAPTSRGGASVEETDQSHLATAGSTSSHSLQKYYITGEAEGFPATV

CC1=C(/C=C/C(C)=C/C=C/C(C)=C/C(=O)O)C(C)(C)CCC1
inactive: [1]

C#C[C@]1(O)CC[C@H]2[C@@H]3CCC4=CC(=O)CC[C@@H]4[C@H]3CC[C@@]21C
inactive: [2] | [7] | [9] | [10] | [11] | [12]
active: [3] 299 nM | [4] 2.8 µM | [5] 1.84 µM | [6] 1.5 µM | [8] 529 nM

CCCCCCCCCCCCCC[N+](C)(C)C
active: [1] 19.2 µM

O=C(O)Cc1cc(I)c(Oc2cc(I)c(O)c(I)c2)c(I)c1
inactive: [13] | [14] | [3] | [4] | [7] | [8] | [9] | [17] | [1]
active: [15] 524 nM and 681 nM | [7] 560 nM | [16] 123 nM and 54.3 nM | [10] 91.9 nM and 48.7 nM | [18] 75.3 nM and 30.2 nM | [11] 86.6 nM and 15.1 nM | [12] 38.4 nM and 12.3 nM

CC[C@H](C)[C@@H](C(=O)O)n1sc2ccccc2c1=O
inactive: [1]

CCCOC(=O)c1ccc(O)cc1
active: [13] 32 µM | [14] 27.7 µM and 407 nM | [3] 65.8 µM and 8.51 µM | [19] 23.5 µM and 2.61 µM | [6] 38.2 µM and 1.53 µM | [15] 66.4 µM and 100 µM | [7] 100 µM and 87.6 µM | [12] 100 µM
inactive: [4] | [8] | [16] | [9] | [10] | [17] | [20] | [18] | [11] | [12]

FC(F)(I)C(F)(F)C(F)(F)C(F)(F)C(F)(F)C(F)(F)I
active: [1] 5.79 µM

ClC1=C(Cl)C(Cl)(Cl)C(Cl)=C1Cl
active: [1] 19.1 µM

Oc1cc2ccccc2c2ccccc12
active: [15] 8.93 µM | [7] 6980 nM | [16] 10.6 µM | [10] 10.6 µM | [20] 15.7 µM | [18] 33.4 µM | [11] 33.4 µM | [12] 16.3 µM
inactive: [2] | [3] | [15] | [8] | [16] | [10] | [11] | [1]

O=C(OCCOCCOC(=O)c1ccccc1)c1ccccc1
inactive: [1]

CC(C)(C)c1ccc(O)c(C(C)(C)C)c1
active: [1] 50 µM

c1ccc2c(c1)Cc1ccccc1-2
inactive: [1]

O=C1OC2(c3ccccc31)c1cc(Br)c(O)c(Br)c1Oc1c2cc(Br)c(O)c1Br
active: [1] 14.1 µM
